Screening results as filed in PubChem.
TSHR antagonist: blocks TSH signaling through the human TSH receptor. P16473. TSHR-expressing cells, TSH-stimulated cAMP HTRF, 2 h; stronger effect = lower value. activity change, negative = inhibition, % at 11.5 µM. 0.2% of 330,000 active. AID 504810;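 active = activity change below a set negative limit, meaning inhibition stronger than a set level, cut at about -70% in these data; inconclusive = activity change between two set negative limits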; note: % is set by controls: 0 for no effect and ±100 for the full control effect
Target sequence (P16473 whole entry, looked up): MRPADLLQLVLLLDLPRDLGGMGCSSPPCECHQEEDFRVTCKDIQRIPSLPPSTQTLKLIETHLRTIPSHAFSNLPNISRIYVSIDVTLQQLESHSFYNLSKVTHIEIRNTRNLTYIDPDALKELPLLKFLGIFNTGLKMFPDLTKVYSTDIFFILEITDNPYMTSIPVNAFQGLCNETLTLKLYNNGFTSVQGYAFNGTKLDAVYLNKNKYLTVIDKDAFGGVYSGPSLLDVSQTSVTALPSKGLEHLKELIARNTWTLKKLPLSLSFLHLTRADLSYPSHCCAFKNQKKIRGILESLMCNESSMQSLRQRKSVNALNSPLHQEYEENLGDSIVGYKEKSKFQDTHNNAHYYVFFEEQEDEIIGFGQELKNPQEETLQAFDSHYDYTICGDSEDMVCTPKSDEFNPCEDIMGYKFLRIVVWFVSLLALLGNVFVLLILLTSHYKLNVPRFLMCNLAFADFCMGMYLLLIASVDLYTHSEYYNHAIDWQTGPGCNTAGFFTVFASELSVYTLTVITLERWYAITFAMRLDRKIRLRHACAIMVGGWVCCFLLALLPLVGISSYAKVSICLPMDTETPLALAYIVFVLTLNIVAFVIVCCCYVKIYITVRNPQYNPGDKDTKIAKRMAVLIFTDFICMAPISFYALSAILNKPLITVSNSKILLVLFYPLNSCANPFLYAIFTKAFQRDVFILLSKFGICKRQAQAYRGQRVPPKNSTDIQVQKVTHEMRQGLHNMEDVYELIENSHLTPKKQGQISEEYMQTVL
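Cell-based HTRF cAMP assay; TSHR cells + compound, TSH EC80 (4nM final), 2 h, 37 deg C. Lysis with anti-cAMP cryptate and cAMP-d2, 30 min RT, read 665/620 nm.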
VDR inh: vitamin D3 receptor (human) inhibition; AID 504847; Potency, µM, inactives show max response, negative = inhibition, actives largely listed as inhibitors; VDR-SRC2-3 peptide fluorescence polarization, 2 h; P11473; 0.93% of 400,000 active; note: potency is the fitted concentration of half-maximal effect; % is set by controls: 0 for no effect and ±100 for the full control effect
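Reagent solutions, kept cold and dark, are dispensed first; compounds are then pinned in at 23 nl, plates briefly spun, and incubated 2 h at ambient temperature. Inhibition of VDR–SRC2-3 peptide binding is read by fluorescence polarization.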
PLK1 PBD inh: blocks phosphopeptide binding to human PLK1 polo-box domain; AID 720504; Plk1 PBD binding of FITC phosphopeptide, fluorescence polarization; Potency, µM, inactives show max response, negative = inhibition, most hits filed as inhibitors; P53350; 2.8% of 360,000 active; note: potency is the fitted concentration of half-maximal effect; series mostly up to about 57 µM; % is set by controls: 0 for no effect and ±100 for the full control effect; nearly all actives have a fitted effect of over 65% in size
uPA generation: inhibitors of cell surface uPA generation; Potency, µM (doses to about 38.3 µM), for the others: top-dose activity change, negative = inhibition, usual class: inhibitors; cell surface uPA generation assay, qHTS; 0.31% of 330,000 active; active = well fitted inhibition curve with a large enough effect; inconclusive = small, poorly fitted or top-dose-only effect; inactive = no such curve, though single readings can be large or run the other way; tested in mouse RAW 264.7 cells; note: potency is the fitted concentration of half-maximal effect; % is set by controls: 0 for no effect and ±100 for the full control effect; nearly all actives have a fitted effect of over 55% in size
TSG101-PTAP inh: blocks PTAP/TSG101 interaction to inhibit HIV-1 budding. Q99816. Fluorescence polarization, FITC-PTAP peptide / Tsg101 binding. AID 493005. Potency, µM (series often up to 115 µM), without a hit: at the highest dose activity change, negative = inhibition, most hits filed as inhibitors. 340,000 tested, under 10 active; active = well fitted inhibition curve with a large enough effect in the main read-out, with a control signal flat, not every such curve was filed as active; inconclusive = small, poorly fitted or top-dose-only effect, or effect the other way, or a change in a side signal; inactive = no such curve, though single readings can be large or run the other way; note: potency is the fitted concentration of half-maximal effect; % of control where 0% means no effect
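Fluorescence polarization binding of Tsg101 binding domain (10 uM final) to FITC-labeled PTAP peptide (50 nM final) in HEPES pH 7.5 buffer with NaCl, Tween 20, EDTA, TCEP. Compounds added before peptide; binding 20 min at RT.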
TbPYK inh: Trypanosoma brucei pyruvate kinase inhibition, cherry-pick confirmation | shares compounds with PLK1 PBD inh | recombinant TbPYK, Kinase-Glo ATP luminescence | Potency, µM (series often up to 76.9 µM), without a hit: at the highest dose activity change, negative = inhibition, actives largely listed as inhibitors | 67% of 890 active; note: potency is the fitted concentration of half-maximal effect; % is set by controls: 0 for no effect and ±100 for the full control effect; nearly all actives have a fitted effect of over 70% in size
TbPYK ADP-Glo: orthogonal confirmation of Trypanosoma brucei pyruvate kinase inhibitors. shares compounds with PLK1 PBD inh. recombinant TbPYK, ADP-Glo luminescence, 60 min. Potency, µM (titrated, usually from 76.9 µM), without a hit: at the highest dose activity change, negative = inhibition, usual class: inhibitors. 62% of 890 active; note: potency is the fitted concentration of half-maximal effect; % is set by controls: 0 for no effect and ±100 for the full control effect; nearly all actives have a fitted effect of over 75% in size
Numbers without * were called inactive; ? = inconclusive; . = no result shown. Compounds with a hit are over-represented: about 3.1% of the library has one in this group of screens. Unless noted, calls come from the whole dose curve; as a rule, active = well fitted curve in the direction sought with a large enough effect; inconclusive = small, poorly fitted or top-dose-only effect, or another doubt; inactive = no such curve, though single readings can be large; an effect the other way counts as inactive or inconclusive.

SMILES | TSHR antagonist | VDR inh | PLK1 PBD inh | uPA generation | TSG101-PTAP inh | TbPYK inh | TbPYK ADP-Glo
O=C(NCc1ccco1)c1cc2ccc(O)cc2oc1=O | 14 | -5% | -13% | 0% | -4% | 20µM* | 3%
COc1ccc(C)cc1-n1c(SCC(=O)N2CCOCC2)nc2ccccc2c1=O | . | . | 1% | . | . | . | .
N#Cc1cccc(N=c2ssnc2Cl)c1 | -5 | ? | 1.7µM* | 3% | 54% | 8.9µM* | 7.1µM*
O=c1[nH]c2ccc(Cl)cc2c(-c2ccccc2)c1SC(=S)N1CCCCC1 | 10 | ? | 12µM* | -2% | -1% | 5.6µM* | 7.9µM*
c1ccc(-c2nc(-c3ccco3)cs2)nc1 | -3 | ? | ? | . | 0% | -26% | -20%
O=C(N/N=C/c1ccc(N2CCOCC2)o1)c1cccc(C(F)(F)F)c1 | -1 | 25µM* | -8% | -3% | 3% | ? | 35µM*
CCOc1ccc(OCC(=O)OCn2c(SC)nnc(C)c2=O)cc1 | 5 | 3% | -7% | -2% | -3% | . | .
Cc1ccc(-c2cc(C(=O)Nc3cccnc3)c3ccccc3n2)o1 | -10 | -25% | ? | 6% | -28% | ? | -27%
COC(=O)/C(=N\Nc1ccccc1)Sc1nnc(-c2ccc(OC)cc2)n1C | -2 | -4% | -4% | 0% | -1% | 18µM* | 18µM*
COc1ccc(C2CC(=O)N3CN(c4ccc(C)c(Cl)c4)CSC3=C2C#N)cc1OC (centres undefined) | 1 | 22µM* | ? | 7.1µM* | -4% | ? | 18µM*
COCCNC(=O)C(=O)NNS(=O)(=O)c1ccc(Cl)cc1 | 13 | -16% | 2% | 4% | -2% | . | .
COc1cc2ccc(=O)oc2c(O)c1O | . | -19% | -4% | -16% | 0% | 28µM* | 35µM*
O=C(COC(=O)c1ccc(O)cc1)Nc1ccc(S(=O)(=O)N2CCOCC2)cc1 | 4 | 4% | 1% | -21% | -1% | . | .
Cc1noc(C)c1CSc1nc2ccccc2c(=O)n1-c1ccc(Cl)cc1 | 4 | -10% | -1% | . | 0% | . | .
C=CCSCC(N)C(=O)O (centres undefined) | . | 16% | . | . | . | . | .
CC1CCCN(CCCNC(=O)CN2C(=O)CSc3ccc(S(=O)(=O)N4CCOCC4)cc32)C1 (centres undefined) | -5 | -10% | -19% | 0% | -5% | . | .
COc1cc(O)cc(/C=C/c2ccccc2)c1 | . | 8% | -18% | -1% | -7% | . | .
Cc1ccc(N2CSC3=C(C#N)C(c4cccs4)CC(=O)N3C2)cc1 (centres undefined) | 7 | 79µM* | 15µM* | -25% | -3% | 2.5µM* | 1.6µM*
O=C(c1ccccc1)c1ccc2nc(-c3ccco3)c(-c3ccco3)nc2c1 | -11 | 45µM* | 7.5µM* | -4% | -2% | ? | ?
CC(=O)C1=C(C)NC2(O)c3ccccc3C(=O)C12O (centres undefined) | 13 | -18% | -3% | 4% | 1% | . | .
Oc1ccc(Cl)cc1/C=N/c1nccs1 | 10 | 4% | -27% | . | -8% | . | .
S=C(NCc1ccccc1)NNc1nc2ccccc2[nH]1 | 3 | 25µM* | 17µM* | 5% | 1% | ? | 18µM*
CC1=NN(c2ccccc2)C(=O)/C1=C/C=C/c1ccc(N(C)C)cc1 | -4 | 79µM* | 0% | -27% | -9% | 25µM* | 11%
O=C1C(c2cc(=O)c3ccccc3[nH]2)=C(O)c2ccccc21 | -33 | -4% | -4% | -11% | -6% | 2.8µM* | 7.1µM*
CCc1ccc(CC(=S)N2CCOCC2)cc1 | 6 | -9% | -18% | 5% | 1% | . | .
SMILES | TSHR antagonist | VDR inh | PLK1 PBD inh | uPA generation | TSG101-PTAP inh | TbPYK inh | TbPYK ADP-Glo
CCn1nc(NC(=O)c2ccncc2)c2cc3ccc(C)cc3nc21 | -15 | -6% | -8% | . | -11% | . | .
CC(=O)N1CCN(C(=O)c2cccc(S(=O)(=O)N3CCOCC3)c2)CC1 | 17 | -11% | 0% | -3% | -3% | . | .
Cc1cccc(NC(=O)CN(CC2CCCO2)C(=O)c2cc(S(=O)(=O)N(C)C)ccc2F)c1C (centres undefined) | 5 | -6% | 1% | -1% | -7% | . | .
CC1=NNC(=O)C1CCC(=O)N/N=C/C=C/c1ccccc1 (centres undefined) | 4 | -6% | -6% | 2% | 0% | . | .
COc1ccc2nc(N3C(=O)C(O)=C(C(=O)c4ccco4)C3c3ccccc3OC)sc2c1 (centres undefined) | -6 | 2% | ? | 9% | 0% | . | .
C[C@H](CCCC(C)(C)O)[C@H]1CC[C@H]2[C@@H]3CC=C4C[C@@H](O)CC[C@]4(C)[C@H]3CC[C@]12C | . | -4% | . | . | . | . | .
CN(C)c1ccc(/C=N/NC(=O)C2COc3ccccc3O2)o1 (centres undefined) | 1 | -18% | -15% | -3% | 0% | ? | 35µM*
COc1ccc(Cc2c(-c3ccco3)nc3ccc(Br)cn23)c(C)c1 | . | . | 24µM* | . | . | ? | ?
CC(=O)N1c2ccc(S(=O)(=O)NCC3CCC(C(=O)N4CCCCC4)CC3)cc2CC1C (centres undefined) | -4 | -9% | -13% | -6% | -4% | . | .
COc1cccc(-n2nnnc2SCC(=O)Nc2cccc(NC(C)=O)c2)c1 | -7 | 4% | 1% | 6% | -2% | . | .
c1coc(-c2nc3ccccc3nc2-c2ccco2)c1 | -4 | ? | ? | -29% | -11% | 14µM* | 18µM*
O=C(CSc1nccn1Cc1ccc(F)cc1)Nc1ccc2c(c1)OCO2 | . | 4% | . | . | . | . | .
CCOC(=O)C1(C)C(C(=O)OC)=C(c2ccc(OC)cc2)c2ccccc2N1C(=O)OC (centres undefined) | -12 | ? | ? | -19% | -8% | ? | ?
CC1=NN(CCC#N)C(=O)/C1=C/c1ccc(N(C)C)cc1 | 2 | -4% | -1% | -3% | 4% | . | .
O=[N+]([O-])c1cc2no[n+]([O-])c2cc1N1CCCCC1 | . | 40µM* | 2.7µM* | -5% | 0% | 2.2µM* | 3.5µM*
CC1=Nc2cc(C(=O)NCc3ccccc3Cl)ccc2Sc2c(C)ccc(C)c21 | . | -10% | . | . | . | . | .
CCOc1ccccc1N1CSC2=C(C#N)C(c3c(OC)ccc4ccccc34)CC(=O)N2C1 (centres undefined) | 0 | ? | 19µM* | ? | -2% | 1.4µM* | 1.8µM*
O=C1C=CC(=O)N1CCCCCCN1C(=O)C=CC1=O | -99* | 3.2µM* | 3.4µM* | -14% | -3% | 7.1µM* | 7.1µM*
CCN1C(=O)/C(=C2\SC(=S)N(NC(=O)c3cccnc3)C2=O)c2ccccc21 | -10 | 6% | -2% | -12% | -10% | . | .
Cc1ccc(/C=C2\C(=O)Nc3ccccc32)o1 | 39 | -22% | -19% | -9% | 0% | ? | ?
